Compounds without any hit were thinned out: in the full panel of roughly 83,000, 20% have a hit.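 The endpoint reported here, percent growth, reads 100 for growth as untreated, 0 for no net growth and -100 for all cells dead.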 Values without a mark were called inactive. The source made the active and inactive calls. How the source made its calls: active means growth percent below 10; inactive means the rest.
Assays:
Experiment in all cases: NCI-60 one-dose screen, 48 h (100 = growth as untreated, 0 = no growth, -100 = all killed)
Conditions in all cases: 10 µM unless noted
NCI-H23 lung = system: NCI-H23 lung
NCI-H226 lung = system: NCI-H226 lung
NCI-H322M lung = system: NCI-H322M lung
HOP-62 NSCLC = system: HOP-62 NSCLC
NCI-H460 lung = system: NCI-H460 lung
NCI-H522 lung = system: NCI-H522 lung
A549/ATCC NSCLC = system: A549/ATCC NSCLC
786-0 renal = system: 786-0 renal
COLO 205 colon = system: COLO 205 colon
DU-145 prostate = system: DU-145 prostate
K-562 leukemia = system: K-562 leukemia
MALME-3M melanoma = system: MALME-3M melanoma
MDA-MB-231 breast = system: MDA-MB-231 breast
RXF 393 renal = system: RXF 393 renal
SF-268 CNS = system: SF-268 CNS
SF-295 CNS = system: SF-295 CNS
SF-539 CNS = system: SF-539 CNS
UACC-257 melanoma = system: UACC-257 melanoma
M14 melanoma = system: M14 melanoma

| SMILES | growth (NCI-H23 lung) | growth (NCI-H226 lung) | growth (NCI-H322M lung) | growth (HOP-62 NSCLC) | growth (NCI-H460 lung) | growth (NCI-H522 lung) | growth (A549/ATCC NSCLC) | growth (786-0 renal) | growth (COLO 205 colon) | growth (DU-145 prostate) | growth (K-562 leukemia) | growth (MALME-3M melanoma) | growth (MDA-MB-231 breast) | growth (RXF 393 renal) | growth (SF-268 CNS) | growth (SF-295 CNS) | growth (SF-539 CNS) | growth (UACC-257 melanoma) | growth (M14 melanoma) |
| --- | --- | --- | --- | --- | --- | --- | --- | --- | --- | --- | --- | --- | --- | --- | --- | --- | --- | --- | --- |
| OCCN(CCO)c1ccc2ccccc2c1 | 101% | 103% | 93.6% | 90.6% | 107% | 73.4% | 97.7% | 111% | 106% | 103% | 106% | 102% | 108% | 125% | 96.8% | 98.9% | 96.7% | 110% | 90.7% |
| COc1cc(C)c(Cl)cc1C1=NN(c2ccc(S(N)(=O)=O)cc2)C(/C=C/c2ccccc2)C1 (centres undefined) | 50.5% | 31.9% | 107% | 59.7% | 26.8% | 27% | 34% | 63.4% | 38.3% | 82.6% | 23.1% | 85.6% | 88.4% | 58% | 70.2% | 63.7% | 103% | 83.4% | 72.2% |
| COc1ccccc1/C=N\Nc1ccc([N+](=O)[O-])cn1 | 101% | 98.7% | 107% | 106% | 123% | 101% | 105% | 105% | 102% | 114% | 112% | 117% | 103% | 115% | 105% | 96.3% | 98.7% | 108% | 94.4% |
| COCc1nc(NS(=O)(=O)c2ccc(N)cc2)nc(C)c1Br | 97.1% | 98.2% | 99% | 91% | 106% | 76.7% | 94% | 100% | 108% | 116% | 98% | 94.6% | 106% | 101% | 109% | 93.6% | 100% | 104% | 101% |
| CC(C)(C)OC[C@@H]1N=C(c2ccc(Br)cc2)Nc2nc3ccccn3c2C1=O | 71.5% | 78.1% | 84.8% | 54.5% | 41.3% | 33.4% | 51.6% | 94.2% | 62.7% | 82.7% | 25.3% | 51.5% | 61.5% | 61.6% | 74.3% | 30.9% | 75.7% | 62.3% | 46.4% |
| CCCCCCCCN(CCCCCCCC)C(=O)CCl | 70.6% | 96.8% | 108% | 113% | 102% | -50.5% (active) | 114% | 80.6% | 108% | 110% | 105% | 84.8% | 104% | 103% | 99% | 106% | 106% | 112% | 104% |
| CCC1=CC2CN(C1)Cc1c([nH]c3ccccc13)[C@@](C(=O)OC)(c1cc3c(cc1OC)N(C)[C@H]1[C@@](O)(C(=O)OC)[C@H](OC(C)=O)[C@]4(CC)C=CCN5CC[C@]31[C@@H]54)C2 (some centres undefined) | 3.64% (active) | -1.33% (active) | 70% | 19.8% | 3.4% (active) | -4.74% (active) | 11% | -8.81% (active) | -75% (active) | -30.1% (active) | 17% | 44.5% | 30.3% | 47.1% | 17.4% | 15.4% | 6.49% (active) | 59.1% | -36.8% (active) |
| O=C(CCCCCCN1CC(=O)N2[C@@H](c3ccc(Cl)c(Cl)c3)c3[nH]c4ccccc4c3C[C@H]2C1=O)NO | 54% | 84.8% | 53.5% | 54.1% | 39.1% | 17.8% | 79.9% | 71.8% | 58.9% | 56.7% | 17.9% | 40% | 44.4% | 36.5% | 74.7% | 61.8% | 52% | 65.5% | 50.6% |
| COc1cnc2c(c1)C(=O)c1c-2n(CCCNC(C)C)c(=O)c2cc(Cl)ccc12 | -64.5% (active) | 25.5% | -35.7% (active) | -88.4% (active) | -82.9% (active) | -79.8% (active) | -84% (active) | -96.3% (active) | -89.8% (active) | -78.4% (active) | -80% (active) | -73.4% (active) | -79.7% (active) | -77.1% (active) | -64.2% (active) | -77.3% (active) | -97.3% (active) | 48.2% | -83.4% (active) |
| CCN1CCN(Cc2ccc(NC(=O)Nc3ccc(-n4ccc5c(NC(=O)c6ccccc6)nccc54)cc3)cc2C(F)(F)F)CC1 | -51.5% (active) | 71.1% | 80.8% | -78.4% (active) | -44.3% (active) | -87.2% (active) | -62.8% (active) | -84.6% (active) | -87.5% (active) | -58.6% (active) | -39.2% (active) | -48% (active) | -39.3% (active) | -86.8% (active) | 41.7% | -18.9% (active) | -48.4% (active) | -69.6% (active) | -65.1% (active) |
| Cc1c2c(cc3c1[nH]c1ccccc13)C=NCC2 | 88.7% | 93% | 99.7% | 96% | 95.5% | 75.1% | 91.5% | 80.8% | 78.2% | 94.9% | 62.3% | 103% | 90.4% | 84.9% | 95.5% | 92.4% | 92.8% | 106% | 91% |
| Cc1ccc(OC2=C(C#N)C(=N)N3C(=NN2)Sc2c(C)ccc(C)c23)cc1 | 85.3% | 93.4% | 102% | 99.6% | 100% | 90.4% | 98.6% | 110% | 106% | 122% | 98% | 120% | 95.4% | 106% | 113% | 96.7% | 102% | 108% | 109% |
| CC(C)[C@@]12C[C@@H](OC(=O)[C@H]3CO3)[C@@](C)(O1)[C@@H]1CC[C@@H](C)[C@H]1[C@@H]2OC(=O)/C=C/c1ccccc1 | 88.4% | 54.1% | 85.4% | 72% | 89.8% | 72.2% | 61.5% | 91.3% | 109% | 102% | 90.1% | 87% | 78.7% | 59.6% | 54.8% | 85.2% | 91.1% | 68.3% | 102% |
| COc1cc(Cl)cc(-c2nn(C(=O)NCCN3CCOCC3)cc2-c2ccncc2)c1 | 84.9% | 99.7% | 104% | 56.7% | 56.1% | 18.3% | 60.7% | 61.8% | 42.3% | 86.1% | 28.1% | 70.2% | 82.1% | 76.3% | 80.9% | 52.7% | 68.4% | 81.7% | 62% |
| C=CCCCCOc1cccc(/C=C2\N=C3SCCCN3C2=O)c1 | 102% | 94.3% | 84.6% | 94.5% | 103% | 83.3% | 93.2% | 95% | 101% | 108% | 91.5% | 115% | 88.6% | 114% | 110% | 96% | 104% | 112% | 103% |
| O=c1c2cc(Br)cc(Br)c2nc(-c2ccc(Cl)cc2)n1/N=C/c1cccc(F)c1 | 53.6% | 40.9% | 49.3% | 10.8% | 40.1% | 38.9% | 48.6% | 9.97% (active) | 54.3% | 91.4% | 63.2% | 63.3% | 46.1% | 47.2% | 70.4% | 41% | 64.4% | 93% | 67.5% |

— PubChem BioAssay (NCI)
